Results filed as inconclusive are left out. Where a call stands in place of a potency, no number is given. Activity calls are given as the source filed them. Calls come from the whole dose curve; as a rule, active = well fitted curve in the direction sought with a large enough effect; inconclusive = small, poorly fitted or top-dose-only effect, or another doubt; inactive = no such curve, though single readings can be large or run the other way.
Potency is the fitted concentration of half-maximal effect.

This experiment in a line: Secondary Assay for Inhibitors of Human Cdc-like kinase 4 (Clk4): HEK-293 Cell Viability Assay.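 Note: cytotoxic hits lower the ATP light signal so activity reflects loss of viability.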 Particulars: HEK-293 viability, ATP luminescence (CellTiter-Glo), 24/48 h; series mostly up to 46.1 µM. On the procedure: NIH Molecular Libraries Probe Production Centers Network [MLPCN] NIH Chemical Genomics Center [NCGC] MLPCN Grant: 1R03MH084827-01 Assay Submitter (PI): Tom Misteli NCGC Assay Overview: Cytotoxicity of the active compounds in the Clk4 screens was assessed using the CellTiter-Glo Luminescent Cell Viability Assay kit (Promega, USA) in the HEK-293 (ATCC) cell line. CellTiter-Glo measures the intracellular ATP present in metabolically active cells using Ultra-Glo as the luciferase to detect ATP levels. In brief, the luciferase in the buffer catalyzes the oxidation of luciferin to oxyluciferin and light which is dependent on ATP. […] Wells treated with various concentrations of cycloheximide (Sigma) and DMSO, and wells with media alone were used as positive and negative controls, respectively. […] [1] http://www.promega.com/tbs/tb288/tb288.pdf
NCGC Assay Protocol Summary: HEK-293 cells were grown in a flask up to 80% confluence. Cells were trypsinized, washed, and resuspended in MEM Eagle + 10% FBS + 1% pen-strep media at a concentration of 120 cells/uL. Five uL/well of cell solution was dispensed into a 1536-well assay plates (Greiner, solid white medium-binding plates) with Aurora Discovery BioRAPTR Flying Reagent Dispenser (FRD; Beckton-Dickenson). Cells were pre-incubated at 37 degree Celsius, 5% CO2 for four hours. Compound and control solutions (23nL) were then transferred to the assay plate using the Kalypsys 1536-pin tool. Assay plates were re- incubated at 37 degree Celsius, 5% CO2. After 24 or 48 hours, five uL of CellTiter Glo detection reagent was added. Luminescence signal was read with Perkin Elmer ViewLux plate reader after 30 min room temperature incubation.
Background: ATP-based viability assays read luminescence as a measure of living cells.
In the case of `c1nc(NCc2ccoc2)c2cc(-c3ccc4c(c3)OCO4)ccc2n1`, the Potency result was “inactive”.
As for `c1cncc(CNc2ncnc3ccc(-c4ccoc4)cc23)c1`, the entry is “inactive”; as for `c1csc(CNc2ncnc3ccc(-c4ccc5c(c4)OCO5)cc23)c1`, “inactive”; as for `CCNC(=O)c1ccc(-c2ccc3ncnc(NCCc4cnc[nH]4)c3c2)o1`, “inactive”.
For `CCOC(=O)c1ccc(-c2ccc3ncnc(NCc4csc(C)n4)c3c2)o1` the value was “inactive”; for `c1nc(NCC2CCCCC2)c2cc(-c3ccc4c(c3)OCO4)ccc2n1`, “inactive”; for `CC(C)(C)CNc1ncnc2ccc(-c3ccc4c(c3)OCO4)cc12`, “inactive”.
For `Cc1ccc(CNc2ncnc3ccc(-c4ccc([C@@H](C)O)o4)cc23)o1` the value was “inactive”; for `Clc1ccccc1-c1ccc2ncnc(NCc3cccs3)c2c1`, “inactive”; for `CCOC(=O)c1ccc(-c2ccc3ncnc(NCc4cccs4)c3c2)o1`, “inactive”.
For `Cc1ccc(CNc2ncnc3cc(-c4ccc5c(c4)OCO5)ccc23)o1`, the Potency result was “inactive”.
Take `Clc1cccc(-c2ccc3ncnc(NCc4cccnc4)c3c2)c1`: the Potency result was “inactive”.
As to `Cc1ccsc1CN(C)c1ncnc2ccc(-c3ccc([C@@H](C)O)o3)cc12`, the Potency entry was “inactive”.
Regarding `CCN1/C(=C/C(C)=O)Sc2ccc(OC)cc21`, the Potency result is “inactive”.
For the compound `Cc1ccc(CNc2ncnc3ccc(-c4ccoc4C)cc23)o1`, the Potency result is “inactive”.
As to `Cc1cccc(CNc2ncnc3ccc(-c4ccccc4Cl)cc23)c1`, the Potency result was “inactive”.
As for `OCc1ccc(-c2ccc3ncnc(NCCc4cnc[nH]4)c3c2)o1`, the entry is “inactive”; as for `Cn1ccc2cc(-c3ccc4ncnc(NCc5cccs5)c4c3)ccc21`, “inactive”; as for `Cc1csc(CNc2ncnc3ccc(-c4cccnc4)cc23)c1`, “inactive”.
As to `Cc1nc(CN(C)c2ncnc3ccc(-c4ccc5c(c4)OCO5)cc23)cs1`, the Potency is 28.1 µM (active).
For `CCNC(=O)c1ccc(-c2ccc3ncnc(NCc4nccs4)c3c2)o1`, the Potency result is “inactive”.
As for `COc1cccc(-c2ccc3ncnc(NCc4cccc(C)c4)c3c2)c1`, the entry is “inactive”; as for `Cc1cccc(CNc2ncnc3ccc(-c4ccc5c(c4)OCO5)cc23)c1`, “inactive”.
For `Cc1nc(CNc2ncnc3ccc(-c4sc(C)nc4C)cc23)cs1` the value was “inactive”.
For `Cn1cncc1CNc1ncnc2ccc(-c3ccc4c(c3)OCO4)cc12` the value was “inactive”; for `c1cncc(CNc2ncnc3ccc(-c4ccc5c(c4)OCO5)cc23)c1`, “inactive”.
With `c1nc(N2CCNCC2)c2cc(-c3ccc4c(c3)OCO4)ccc2n1`, the Potency result was “inactive”.
As for `CCN(Cc1sccc1C)c1ncnc2ccc(-c3ccc4c(c3)OCO4)cc12`, the entry is “inactive”; as for `CN(Cc1ccco1)c1ncnc2ccc(-c3ccoc3)cc12`, “inactive”; as for `Cc1csc(CNc2ncnc3ccc(-c4cccc(Cl)c4)cc23)c1`, “inactive”.
Regarding `Cc1csc(CNc2ncnc3ccc(-c4ccc(C(C)O)o4)cc23)n1` (stereo not given), the Potency entry was “inactive”.
For `Cc1cccc(CNc2ncnc3ccc(-c4cccnc4)cc23)c1` the value was “inactive”.
For `CCOC(=O)c1ccoc1-c1ccc2ncnc(NCc3ncc[nH]3)c2c1`, the Potency result was “inactive”.
For `c1nc(N2CCC(N3CCCC3)CC2)c2cc(-c3ccc4c(c3)OCO4)ccc2n1` the value was “inactive”.
For `CCN(CCc1cn(C)cn1)c1ncnc2ccc(-c3ccc4c(c3)OCO4)cc12` the value was “inactive”; for `Cc1occc1CNc1ncnc2ccc(-c3ccc4c(c3)OCO4)cc12`, “inactive”.
For the compound `CN(Cc1ncc[nH]1)c1ncnc2ccc(-c3ccc4c(c3)OCO4)cc12`, the Potency result is “inactive”.
As for `c1cncc(CNc2ncnc3ccc(-c4cccnc4)cc23)c1`, the entry is “inactive”.
Turning to `CCNC(=O)c1ccc(-c2ccc3ncnc(NCc4ccc(C)o4)c3c2)o1`, the Potency entry is “inactive”.
As for `c1cncc(CNc2ncnc3ccc(-c4ccc5c(c4)OCCO5)cc23)c1`, the entry is “inactive”.
